Source: PubChem BioAssay (NCI)
This is part of a sample that, as a whole, favours compounds with a hit. Of some 83,000 tested, about 20% had one in any assay.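 Cell lines were cultured in 96-well plates, exposed to a single compound concentration, and assessed for percent growth 48 hours later.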 Unmarked numbers belong to inactive results. Calls of active or inactive are those of the source. Rule for the calls: active = growth percent below 10; inactive = the rest.

Key:
Experiment in all cases: NCI-60 one-dose screen, 48 h (100 = growth as untreated, 0 = no growth, -100 = all killed)
Settings in all cases: 10 µM unless noted
BT-549 breast = test system: BT-549 breast
MDA-MB-435 melanoma = test system: MDA-MB-435 melanoma
SW-620 colon = test system: SW-620 colon
MCF7 breast = test system: MCF7 breast
HCT-116 colon = test system: HCT-116 colon
HCC-2998 colon = test system: HCC-2998 colon
KM12 colon = test system: KM12 colon

CC(CCC(=O)O)(NC(=O)c1ccc([N+](=O)[O-])cc1)C(=O)O (centres undefined)
growth (BT-549 breast): 114%
growth (MDA-MB-435 melanoma): 105%
growth (SW-620 colon): 103%
growth (MCF7 breast): 107%
growth (HCT-116 colon): 98.9%
growth (HCC-2998 colon): 90.4%
growth (KM12 colon): 99.3%

CCOC(=O)C1C(=O)OC2CCCCC21 (centres undefined)
growth (BT-549 breast): 97.5%
growth (MDA-MB-435 melanoma): 114%
growth (SW-620 colon): 110%
growth (MCF7 breast): 95.4%
growth (HCT-116 colon): 101%
growth (HCC-2998 colon): 106%
growth (KM12 colon): 109%

O=C1CCCN1C1CCN(Cc2cc3ccccc3[nH]c2=O)c2ccccc21 (centres undefined)
growth (BT-549 breast): 98.2%
growth (MDA-MB-435 melanoma): 93.5%
growth (SW-620 colon): 96.3%
growth (MCF7 breast): 92.8%
growth (HCT-116 colon): 82.6%
growth (HCC-2998 colon): 96.4%
growth (KM12 colon): 98.1%

O=C1C[C@@H]2/C(=C(O)\C=C\c3ccccc3)C(=O)C=C[C@@H]2O1
growth (BT-549 breast): -40.5% (active)
growth (MDA-MB-435 melanoma): -31.6% (active)
growth (SW-620 colon): -33.2% (active)
growth (MCF7 breast): 6.03% (active)
growth (HCT-116 colon): -90.6% (active)
growth (HCC-2998 colon): 99.6%
growth (KM12 colon): -91% (active)

COc1ccc(C(=O)C(C)Br)cc1OC (centres undefined)
growth (BT-549 breast): 94.3%
growth (MDA-MB-435 melanoma): 87.4%
growth (SW-620 colon): 40.8%
growth (MCF7 breast): 84.4%
growth (HCT-116 colon): 52.2%
growth (HCC-2998 colon): 101%
growth (KM12 colon): 93.3%

CC(C)C(=O)Cc1cnccn1
growth (BT-549 breast): 110%
growth (MDA-MB-435 melanoma): 101%
growth (SW-620 colon): 102%
growth (MCF7 breast): 103%
growth (HCT-116 colon): 109%
growth (HCC-2998 colon): 104%
growth (KM12 colon): 112%

COC(=O)[C@]1(CCSC)N[C@H](c2cn(-c3ccccc3)nc2C)[C@@H]2C(=O)N(c3ccc(C)cc3)C(=O)[C@@H]21
growth (BT-549 breast): 82.8%
growth (MDA-MB-435 melanoma): 105%
growth (SW-620 colon): 106%
growth (MCF7 breast): 102%
growth (HCT-116 colon): 92.5%
growth (HCC-2998 colon): 96.4%
growth (KM12 colon): 104%

CCOC(=O)c1c2c(c(C)n1Cc1ccc(OC)cc1)-c1nc(N)ncc1CC2
growth (BT-549 breast): 119%
growth (MDA-MB-435 melanoma): 110%
growth (SW-620 colon): 100%
growth (MCF7 breast): 106%
growth (HCT-116 colon): 94.8%
growth (HCC-2998 colon): 80.3%
growth (KM12 colon): 109%

COc1ccc2c(c1)C(=O)c1c-2c(OCCN(C)C)nc2cc(OC)ccc12
growth (BT-549 breast): 56.6%
growth (MDA-MB-435 melanoma): 18.5%
growth (SW-620 colon): -45.8% (active)
growth (MCF7 breast): -50% (active)
growth (HCT-116 colon): -76% (active)
growth (HCC-2998 colon): -88.8% (active)
growth (KM12 colon): -37.4% (active)

COc1ccc(-c2nn(-c3cccc(Cl)c3)cc2C2CC(c3ccccc3)=NN2C(C)=O)cc1 (centres undefined)
growth (BT-549 breast): 74.7%
growth (MDA-MB-435 melanoma): 88.5%
growth (SW-620 colon): 73.6%
growth (MCF7 breast): 68%
growth (HCT-116 colon): 60.9%
growth (HCC-2998 colon): 95.4%
growth (KM12 colon): 96.4%

CC(=O)Oc1ccc(C2OC(c3ccc4ccccc4c3OC(C)=O)=NN2C(C)=O)c(OC(C)=O)c1 (centres undefined)
growth (BT-549 breast): 31%
growth (MDA-MB-435 melanoma): 33.6%
growth (SW-620 colon): 32%
growth (MCF7 breast): 15.6%
growth (HCT-116 colon): 20.6%
growth (HCC-2998 colon): 29.9%
growth (KM12 colon): 19.7%

COc1cc(C2NC(c3ccc(Cl)cc3)C(C)C(=NC(=O)c3cnccn3)C2C)cc(OC)c1OC (centres undefined)
growth (BT-549 breast): 102%
growth (MDA-MB-435 melanoma): 108%
growth (SW-620 colon): 114%
growth (MCF7 breast): 93.1%
growth (HCT-116 colon): 78.9%
growth (HCC-2998 colon): 129%
growth (KM12 colon): 90.7%

COc1cc(/C=C/C(=O)N2CCN(C(=O)/C=C/c3ccccc3)CC2)cc(OC)c1OC
growth (BT-549 breast): 104%
growth (MDA-MB-435 melanoma): 111%
growth (SW-620 colon): 109%
growth (MCF7 breast): 110%
growth (HCT-116 colon): 105%
growth (HCC-2998 colon): 102%
growth (KM12 colon): 118%

NC(N)=NC(N)=NCCCc1ccccc1
growth (BT-549 breast): 49.5% [100 µM]
growth (MDA-MB-435 melanoma): 60.5% [100 µM]
growth (SW-620 colon): 77.8% [100 µM]
growth (MCF7 breast): 59.2% [100 µM]
growth (HCT-116 colon): 50.6% [100 µM]
growth (HCC-2998 colon): 68.5% [100 µM]
growth (KM12 colon): 78.1% [100 µM]

Fc1ccc(-c2nnc(-c3c(-c4ccc(F)cc4)nc4ncccn34)o2)cc1
growth (BT-549 breast): 99.9%
growth (MDA-MB-435 melanoma): 97%
growth (SW-620 colon): 108%
growth (MCF7 breast): 92.4%
growth (HCT-116 colon): 94.5%
growth (HCC-2998 colon): 111%
growth (KM12 colon): 103%

COc1ccc2nc(NC(=O)c3cc(-c4ccc(F)cc4)n4nc(-c5ccccc5)cc4n3)sc2c1
growth (BT-549 breast): 53.5%
growth (MDA-MB-435 melanoma): 96.2%
growth (SW-620 colon): 94.7%
growth (MCF7 breast): 86.8%
growth (HCT-116 colon): 61.5%
growth (HCC-2998 colon): 98.6%
growth (KM12 colon): 74.1%

Cc1cc(C(=O)O)c(C)cc1C(=O)O
growth (BT-549 breast): 103%
growth (MDA-MB-435 melanoma): 113%
growth (SW-620 colon): 114%
growth (MCF7 breast): 96%
growth (HCT-116 colon): 105%
growth (HCC-2998 colon): 95.1%
growth (KM12 colon): 113%

COC(=O)[C@]1(CCSC)N[C@H](c2cn(-c3ccccc3)nc2C)[C@@H]2C(=O)N(c3ccccc3)C(=O)[C@@H]21
growth (BT-549 breast): 95.5%
growth (MDA-MB-435 melanoma): 106%
growth (SW-620 colon): 107%
growth (MCF7 breast): 98.5%
growth (HCT-116 colon): 98.3%
growth (HCC-2998 colon): 95.2%
growth (KM12 colon): 107%

CN(CC(=O)N(Cc1ccc(C2CCCCC2)cc1)c1ccc(C(=O)O)cc1)S(=O)(=O)c1c(F)c(F)c(F)c(F)c1F
growth (BT-549 breast): 75.4%
growth (MDA-MB-435 melanoma): 68.3%
growth (SW-620 colon): -67% (active)
growth (MCF7 breast): 10.6%
growth (HCT-116 colon): 5.63% (active)
growth (HCC-2998 colon): -62.9% (active)
growth (KM12 colon): 90%

N#CCCCCCn1c2ccccc2c2c3c(c4c5ccccc5[nH]c4c21)C(=O)N(O)C3=O
growth (BT-549 breast): 16.1%
growth (MDA-MB-435 melanoma): 14.3%
growth (SW-620 colon): 12.5%
growth (MCF7 breast): 6.24% (active)
growth (HCT-116 colon): -33.3% (active)
growth (HCC-2998 colon): 1.36% (active)
growth (KM12 colon): 4.16% (active)

CN1C(=O)C(=Cc2cn(Cc3ccccc3)c3ccc(Br)cc23)C(=O)N(C)C1=O
growth (BT-549 breast): 102%
growth (MDA-MB-435 melanoma): 102%
growth (SW-620 colon): 108%
growth (MCF7 breast): 87%
growth (HCT-116 colon): 101%
growth (HCC-2998 colon): 107%
growth (KM12 colon): 102%

O=C(CCc1nnc(Cn2cncn2)o1)c1nc2ccccc2[nH]1
growth (BT-549 breast): 112%
growth (MDA-MB-435 melanoma): 103%
growth (SW-620 colon): 113%
growth (MCF7 breast): 91%
growth (HCT-116 colon): 111%
growth (HCC-2998 colon): 112%
growth (KM12 colon): 114%

CC(C)[C@]12O[C@H]1[C@@H]1O[C@]13[C@]1(O[C@H]1C[C@H]1C4=C(CC[C@@]13C)C(=O)OC4)[C@@H]2OC(=O)CN(C)C
growth (BT-549 breast): -18.2% (active)
growth (MDA-MB-435 melanoma): -76.4% (active)
growth (SW-620 colon): 0.523% (active)
growth (MCF7 breast): 18.1%
growth (HCT-116 colon): 4.59% (active)
growth (HCC-2998 colon): -37.2% (active)
growth (KM12 colon): 2.83% (active)

Cc1cccc(Cl)c1NC(=O)c1ccc2nc(NC(=O)NC3CC(C)(C)NC(C)(C)C3)sc2c1
growth (BT-549 breast): 95%
growth (MDA-MB-435 melanoma): 90%
growth (SW-620 colon): 110%
growth (MCF7 breast): 86.5%
growth (HCT-116 colon): 89.1%
growth (HCC-2998 colon): 96.5%
growth (KM12 colon): 110%

COc1ccc(-c2nc3sccn3c2-c2ccnc(S(C)(=O)=O)n2)cc1
growth (BT-549 breast): 122%
growth (MDA-MB-435 melanoma): 82.7%
growth (SW-620 colon): 91.1%
growth (MCF7 breast): 46.2%
growth (HCT-116 colon): 79.6%
growth (HCC-2998 colon): -55% (active)
growth (KM12 colon): 75%

O=C(Nc1cccc(-n2cc(-c3ccncc3)c(-c3ccc(O)c(Cl)c3)n2)c1)Nc1ccc(Cl)c(C(F)(F)F)c1
growth (BT-549 breast): -12.6% (active)
growth (MDA-MB-435 melanoma): -61.6% (active)
growth (SW-620 colon): 8.96% (active)
growth (MCF7 breast): -7.24% (active)
growth (HCT-116 colon): -8.62% (active)
growth (HCC-2998 colon): 14.7%
growth (KM12 colon): -25.2% (active)

COc1cc2c(cc1OC)C1CCN3C(=O)CCC3N1CC2 (centres undefined)
growth (BT-549 breast): 107%
growth (MDA-MB-435 melanoma): 113%
growth (SW-620 colon): 106%
growth (MCF7 breast): 103%
growth (HCT-116 colon): 109%
growth (HCC-2998 colon): 101%
growth (KM12 colon): 109%

O=c1ccn(C2CCCO2)c(=O)[nH]1 (centres undefined)
growth (BT-549 breast): 118%
growth (MDA-MB-435 melanoma): 103%
growth (SW-620 colon): 102%
growth (MCF7 breast): 99.4%
growth (HCT-116 colon): 97.2%
growth (HCC-2998 colon): 104%
growth (KM12 colon): 108%

COc1cc2cn3c4ccc(O)cc4nc(N)c3c2cc1OC
growth (BT-549 breast): 20.6%
growth (MDA-MB-435 melanoma): 12.4%
growth (SW-620 colon): 26.1%
growth (MCF7 breast): 6.3% (active)
growth (HCT-116 colon): -50.7% (active)
growth (HCC-2998 colon): 27.2%
growth (KM12 colon): 37.9%

CN=C(NC)N/N=C(C)\C=N\NC(=NC)NC
growth (BT-549 breast): 110%
growth (MDA-MB-435 melanoma): 104%
growth (SW-620 colon): 99.5%
growth (MCF7 breast): 104%
growth (HCT-116 colon): 105%
growth (HCC-2998 colon): 110%
growth (KM12 colon): 104%

CC(C)[O-].CC(C)[O-].CN(CCN(C)Cc1cc(F)cc(F)c1[O-])Cc1cc(F)cc(F)c1[O-].[Ti+4]
growth (BT-549 breast): -1.16% (active)
growth (MDA-MB-435 melanoma): -24.5% (active)
growth (SW-620 colon): 0.502% (active)
growth (MCF7 breast): -42.2% (active)
growth (HCT-116 colon): -0.794% (active)
growth (HCC-2998 colon): 57%
growth (KM12 colon): -30.7% (active)

O=C(NN(C(=O)c1ccccc1)c1cccs1)c1ccccc1
growth (BT-549 breast): 98%
growth (MDA-MB-435 melanoma): 124%
growth (SW-620 colon): 104%
growth (MCF7 breast): 110%
growth (HCT-116 colon): 93.7%
growth (HCC-2998 colon): 103%
growth (KM12 colon): 117%
